Screening results deposited in PubChem by several laboratories.
PABP1 MLLE inh: inhibitors of microRNA-mediated deadenylation, human PABP1 MLLE binding. P11940. inhibition, % at 20 µM. GST-MLLE / FITC-PAM2 fluorescence polarization. 360,000 tested, 0.36% active; in the data active = inhibition above about 35%, passing the limit was not always enough
Target sequence (P11940 whole entry, looked up): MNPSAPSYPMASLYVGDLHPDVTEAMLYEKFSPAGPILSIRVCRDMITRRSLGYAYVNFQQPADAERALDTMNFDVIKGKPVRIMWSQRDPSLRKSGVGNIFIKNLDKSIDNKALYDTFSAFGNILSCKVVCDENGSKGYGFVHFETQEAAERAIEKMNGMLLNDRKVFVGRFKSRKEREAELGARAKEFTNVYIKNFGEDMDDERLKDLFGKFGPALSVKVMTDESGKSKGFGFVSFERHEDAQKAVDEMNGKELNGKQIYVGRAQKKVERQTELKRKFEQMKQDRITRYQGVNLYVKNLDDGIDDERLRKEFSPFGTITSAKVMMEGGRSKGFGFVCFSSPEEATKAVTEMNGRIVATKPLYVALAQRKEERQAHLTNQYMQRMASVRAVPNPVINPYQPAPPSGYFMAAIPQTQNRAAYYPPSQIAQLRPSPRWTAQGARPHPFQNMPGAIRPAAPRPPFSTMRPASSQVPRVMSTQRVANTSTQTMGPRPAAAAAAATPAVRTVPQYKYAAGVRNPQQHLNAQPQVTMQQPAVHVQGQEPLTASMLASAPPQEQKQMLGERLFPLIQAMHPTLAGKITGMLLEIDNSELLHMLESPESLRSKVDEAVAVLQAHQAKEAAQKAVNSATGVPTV
PABP FP inh: PABP-poly(A) binding inhibition; P11940; PABP-poly(A) RNA binding, fluorescence polarization; AID 2014; 290,000 tested, 1% active; calls only at 35 µM;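 note: calls also rest on retests at 20 µM and on dose response follow-up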
PHOSPHO1 block: PHOSPHO1 (human) inhibition | Q8TCT1 | recombinant PHOSPHO1, absorbance phosphatase assay | inhibition, % at 13.3 µM | 290,000 tested, 1.1% active; in the data active = inhibition above about 60%
Efa HMGR inh: blocks class II HMG-CoA reductase of Enterococcus faecalis; purified E. faecalis HMGR, NADPH absorbance 340 nm kinetic; inhibition, % at 10 µM; 190,000 tested, 0.41% active; AID 1066;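 active = inhibition above a set limit, the median over all tested compounds plus 3 SD, cut at about 9.5% in these data; inconclusive = no clear call, values can overlap the other calls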;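 note: enzyme runs in reverse so mevalonate oxidation gives rising NADPH absorbance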
eIF4H inh: inhibitors of RNA binding by human eIF4H; Q15056; eIF4H fluorescence polarization binding assay; inhibition, % at 35 µM; 290,000 tested, 0.94% active;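 note: calls also rest on retests at 20 µM and on dose response follow-up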
Large screens that a line does not name were inactive. This is a sample that favours compounds with a hit; in the whole collection about 2.4% have one here. Unless noted, the rule behind the calls is not given here.

CCN(CC)CC(C)CNC(=O)CN1C(=O)CSc2ccc(S(=O)(=O)N3CCOCC3)cc21 (stereo not given)	none
CCOC(=O)CNC(=O)CN1C(=O)CC(c2ccccc2)S(=O)(=O)c2ccccc21 (stereo not given)	Efa HMGR inh 11
CCOc1ccc(N=c2scc(-c3ccccc3)n2CCO)cc1	PHOSPHO1 block 97.6
CC(C)/C=C/C(=O)N1CCCC(N2CCN(c3ccccc3F)CC2)C1 (stereo not given)	none (no result: Efa HMGR inh)
CCN(CCN(C)C)C(=O)Cn1ncc2c1-c1cc(C)ccc1OC2	none
COc1ccc(CCNC(=O)C/C(C)=N/NC(=O)c2cnccn2)cc1	none (no result: Efa HMGR inh)
Cc1cc(/C=C2/C(=N)N3C(c4ccccc4)=CSC3=NC2=O)c(C)n1-c1ccccc1	PABP FP inh active, eIF4H inh 90
CC(C)C1N(C(=O)N2CCOCC2)CCN1S(=O)(=O)c1ccccc1 (stereo not given)	none (no result: Efa HMGR inh)
O=C1CC(c2ccccc2)Cc2nc3nc(C(F)(F)F)nn3cc21 (stereo not given)	PABP FP inh active, eIF4H inh 92
CCN(CC)C(=O)Cn1ncc2c1-c1ccccc1OC2	eIF4H inh 63
CC(C)(C)c1ccc(-c2csc(NNC3=NCCCCC3)n2)cc1	none
Fc1ccc(-c2nnc(Cc3ccc(Cl)cc3)o2)cc1	none (no result: Efa HMGR inh)
CON/C=N/C(=S)Nc1ncc(C(F)(F)F)cc1Cl	PABP1 MLLE inh 42
NS(=O)(=O)c1ccc(NC(=S)N2CCN(C(=O)C3CCCO3)CC2)cc1 (stereo not given)	none (no result: Efa HMGR inh)
Cc1cc(C)c[n+](-c2[nH]c(=O)sc2/C=N/N=C(\[O-])c2cccnc2)c1	PABP1 MLLE inh 36 (no result: Efa HMGR inh)
COc1cccc(OC)c1/C=C/C(=O)NC1CCCCC1	none (no result: Efa HMGR inh)
CCOC(=O)C(=CNc1ccc(Cl)cn1)C(=O)OCC	none (no result: Efa HMGR inh)
FC(F)(F)c1cnc(-n2cc[nH]c2=S)c(Cl)c1	PHOSPHO1 block 98
N#C/C(=C/c1ccccc1)C(=O)NCc1ccccc1	PHOSPHO1 block 64.3
Cc1nc(NC(N)=S)sc1C(=O)Nc1ccccc1	PABP1 MLLE inh 41
O=C(O)C1Nc2c(O)cc(Cl)c([N+](=O)[O-])c2C2C=CCC12 (stereo not given)	PABP FP inh active, Efa HMGR inh 13.4, eIF4H inh inconclusive
C=C(C)C(=O)Nc1cccc(C2=NOC3(C2)C[C@@H](C(N)=O)N(C(=O)c2ccc(Cl)cc2)C3)c1 (stereo not given in full)	none (no result: PABP1 MLLE inh, PABP FP inh, Efa HMGR inh, eIF4H inh)
CCOC(=O)C1=C(N)n2c(s/c(=C\c3ccco3)c2=O)=C(C(=O)OC(C)C)C1c1ccco1 (stereo not given)	eIF4H inh inconclusive
O=C(CCCn1cncn1)N1CCCC(N2CCN(c3ccc(F)cc3)CC2)C1 (stereo not given)	none (no result: Efa HMGR inh)
O=C(Cn1cc([N+](=O)[O-])cn1)N1CCCc2ccccc21	PHOSPHO1 block 64
CCCN1CCN(S(=O)(=O)c2cn(C)nc2C)CC1	PABP FP inh active (no result: PHOSPHO1 block, Efa HMGR inh)
CN(CC(=O)Nc1cccc(F)c1)C(=O)c1ccc(S(=O)(=O)N2CCCC2)cc1	none (no result: PABP FP inh, PHOSPHO1 block, Efa HMGR inh, eIF4H inh)
CC(O)CNc1nc2ccccc2n1CC(=O)NCC(F)(F)F (stereo not given)	PHOSPHO1 block 73
O=C1N=C(N2CCOCC2)S/C1=C/c1cc2c(cc1[N+](=O)[O-])OCO2	PABP FP inh active, eIF4H inh 87 (no result: Efa HMGR inh)
COc1ccc(CNC(=O)CN(c2cc(C)cc(C)c2)S(=O)(=O)c2c(C)[nH]c(=O)[nH]c2=O)cc1	PHOSPHO1 block 64 (no result: Efa HMGR inh)
S=c1[nH]nc(C2CC2c2ccc(Cl)cc2)n1-c1ccc(Cl)cc1 (stereo not given)	none
CN(C)N=Nc1ccc(S(N)(=O)=O)cc1	none
Cn1c(=O)c2c(nc(C3CC4C5CCC(C5)C4C3)n2C)n(C)c1=O (stereo not given)	none (no result: PABP FP inh, PHOSPHO1 block, Efa HMGR inh, eIF4H inh)
O=C(CCCN1C(=O)c2ccccc2C1=O)Nc1nnc(C2CC2)s1	PABP FP inh active, eIF4H inh active
Cc1ccccc1Nc1nc(-c2sc(NC(=O)c3ccco3)nc2C)cs1	PHOSPHO1 block 66
Cc1ccc2[nH]c(=O)c(CN(Cc3ccc4c(c3)OCO4)Cc3nnnn3Cc3ccco3)cc2c1	none
O=c1[nH]c2cc3c(cc2cc1CN(Cc1cccnc1)Cc1nnnn1Cc1ccco1)OCCO3	PABP FP inh active, eIF4H inh 70.9
C=CCN1CN(S(=O)(=O)c2cccs2)c2nc3ccccc3nc21	PABP FP inh active, eIF4H inh 82.2
c1ccc2c(c1)CCCN2c1nc2ccccc2n2cnnc12	PABP FP inh active, eIF4H inh 80.4
O=CN1CCN(C(=O)c2ccc(-c3nc4ccccc4s3)s2)CC1	none
CC(OC(=O)CC1Sc2ccccc2NC1=O)C(=O)N(C)Cc1ccccc1 (stereo not given)	none (no result: PABP FP inh, PHOSPHO1 block, Efa HMGR inh, eIF4H inh)
C=CCn1c(Cc2csc(N)n2)nnc1SCC(=O)Nc1ccccc1C(F)(F)F	none
O=Cc1ccc(OC(=O)c2cc(Cl)nc3ccccc23)cc1	PABP1 MLLE inh 36.5
CCCC(=O)Nc1nc(C)c(-c2csc(Nc3ccccc3OC)n2)s1	PHOSPHO1 block 86
Oc1ccc(/C=N/Nc2ccc(Cl)nn2)c(O)c1O	PABP FP inh active, eIF4H inh 80 (no result: Efa HMGR inh)
CCC(=Nc1ccc(N)cc1)C1=C(O)C(C(=O)OC)C(C)(C)CC1=O (stereo not given)	PABP FP inh active, eIF4H inh 103.3
O=S(=O)(c1ccccc1)c1nc(-c2ccco2)oc1NCc1cccnc1	PHOSPHO1 block 68
COc1ccc(NS(=O)(=O)c2cc(-c3nnnn3C)ccc2OC)cc1	PHOSPHO1 block 66
CC(C)(C)CC(=O)NCc1cccs1	PHOSPHO1 block 60
c1ccc2[nH]c(SN3CCOCC3)nc2c1	PHOSPHO1 block 102 (no result: PABP1 MLLE inh)
COC(=O)CCNC(=O)CCc1ccc(S(=O)(=O)N2CCCCCC2)cc1	none (no result: PABP FP inh, PHOSPHO1 block, Efa HMGR inh, eIF4H inh)
CCOC(=O)N1CCN(Cc2c(O)ccc3ccccc23)CC1	PABP1 MLLE inh 40 (no result: Efa HMGR inh)
O=c1[nH]c2cc3c(cc2cc1CN(Cc1cccs1)Cc1nnnn1Cc1ccco1)OCCO3	PABP FP inh active, eIF4H inh 38.3
c1cn2c(NC3CCCCC3)c(-c3ccc(SC4CCCCC4)cc3)nc2cn1	none (no result: PABP FP inh, PHOSPHO1 block, Efa HMGR inh, eIF4H inh)
Cc1ccc(CNC(=O)C(CCC(N)=O)NC(=O)OCc2ccccc2)cc1 (stereo not given)	none
COc1ccccc1N1CCN(/N=C/C(Cl)=C/c2ccccc2)CC1	none (no result: Efa HMGR inh)
Cc1ccc2nc(-c3cccnc3)c(NC3CCCCC3)n2c1	PABP1 MLLE inh 46
c1cncc(-c2nc3ccccc3o2)c1	PABP FP inh active
CCCOc1ccc(CNC(=O)C2CCN(C(=O)N3CCOc4ccccc43)CC2)cc1	none (no result: Efa HMGR inh)
Nc1c(C(=O)N2CCOCC2)sc(=S)n1-c1ccccc1	PHOSPHO1 block 97
O[C@@H]([C@H](O)[C@H](O)CBr)[C@H](O)CBr	none (no result: PABP FP inh, PHOSPHO1 block, Efa HMGR inh, eIF4H inh)
OCC(CO)c1cnnc2ccccc12	none (no result: PABP FP inh, PHOSPHO1 block, Efa HMGR inh, eIF4H inh)
CC(C)(CO)NC(=O)CC1C(=O)NCCN1CC(c1ccccc1)c1ccccc1 (stereo not given)	Efa HMGR inh 10.3
CS(=O)(=O)N1CCCC(C(=O)Nc2ccccc2)C1 (stereo not given)	none (no result: Efa HMGR inh)
C=CCn1c(SCC(=O)Nc2cccc(S(N)(=O)=O)c2)nc2sc(C)c(C)c2c1=O	none (no result: PABP FP inh, PHOSPHO1 block, Efa HMGR inh, eIF4H inh)
